Source: PubChem BioAssay (Tox21)
Results filed as inconclusive are left out. Where a call stands in place of a potency, no number is given. Unmarked numbers belong to inactive results. Active and inactive are the calls of the source. Unless noted, calls follow the shape of the dose curve; as a rule, active = well fitted activation curve with a large enough effect in the repeat runs; inconclusive = weak or mixed curves, or effect the other way; inactive = no such curve, though single readings can be large or run the other way.

Assay: qHTS assay to identify small molecule antagonists of the estrogen related receptor signaling pathway with the pleiotropic PPARgamma coactivator (PGC) from Tox21 10K library (AID 1224841; call rule not given here; also: actives are mostly falling curves and most rising ones were filed inactive; nearly all actives have a fitted effect of over 50% in size)
Details: PGC/ERR reporter cell line, ONE-Glo luciferase, 18 h; series mostly up to 92.4 µM
Method in brief: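 qHTS antagonist format: PGC/ERR cells, 2k/well, compound in DMSO by pin transfer after 6 h attachment, 18 h treatment at 37 C, One-Glo luminescence read at 30 min.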
Potency is read from the fitted curve at half-maximal effect.

Q: For `COC(=O)/C=C/C(C)=C\C=C\C(C)=C\C=C\C=C(C)\C=C\C=C(C)\C=C\C(=O)O`, which Potency is on record?
A: The Potency was “inactive”.

Q: With `COC(=O)C(C)(C)C` as the molecule, how does the Potency read?
A: Its Potency is “inactive”.

Q: Which Potency does the source give for `CCCCOc1ccc(N)cc1` here?
A: Its Potency is “inactive”.

Q: With `Clc1cc(Cl)c2c(c1)N=C1CCCCCN1C2` as the molecule, how does the Potency read?
A: Its Potency is “inactive”.

Q: For `CCCCCCCCCCCCCCCCCCCl`, which activity, negative = inhibition is on record?
A: The activity, negative = inhibition was 20.1% [at 8.39 µM].

Q: For `CCCN(C1CCN(C(=O)C2CCNCC2)CC1)[C@@H]1CCc2ccc(OC)cc2C1`, which Potency is on record?
A: Its Potency is “inactive”.

Q: With `N#C[C@@H]1CC(F)(F)CN1C(=O)CNC1CC2CCC(C1)N2c1ncccn1` (stereo not given in full) as the molecule, how does the Potency read?
A: The Potency was “inactive”.

Q: With `COc1ccc(/C(C)=C/C(=O)O)c(OC)c1` as the molecule, how does the Potency read?
A: Its Potency is “inactive”.

Q: With `CCCCCCCCCCCCSC#N` as the molecule, how does the Potency read?
A: The Potency was “inactive”.

Q: For `Cc1cc(SC2=C(O)C[C@@](CCc3ccc(N)cc3)(C(C)C)OC2=O)c(C(C)(C)C)cc1CO`, which Potency is on record?
A: Its Potency is “inactive”.

Q: With `O=C(N[C@@H](Cc1ccccc1)[C@@H](O)C(=O)N1C[C@@H](O)[C@@H](O)C1)c1cc2cc(Cl)ccc2[nH]1` as the molecule, how does the Potency read?
A: The Potency was 54.5 µM (active).

Q: For `Sc1nc(S)nc(S)n1`, which Potency is on record?
A: Its Potency is “inactive”.

Q: Which Potency does the source give for `CC1=CC(=C(c2ccc(N)cc2)c2ccc(N)cc2)C=CC1=N` here?
A: The Potency was 2.76 µM (active).

Q: With `CC(=O)Oc1cccc2c1C(=O)c1c(OC(C)=O)cc(C(=O)O)cc1C2=O` as the molecule, how does the Potency read?
A: Its Potency is 21.1 µM (active).

Q: With `CC(C)C/C=C(\C=O)c1ccccc1` as the molecule, how does the Potency read?
A: The Potency was “inactive”.

Q: Which Potency does the source give for `Oc1ccc(CCNCCCCCCNCCc2ccccc2)cc1O` here?
A: Its Potency is “inactive”.

Q: Which Potency does the source give for `CCn1nc(Cc2ccccc2)cc1C1CCN(C[C@H]2C[C@H](N(C)[C@@H](C(=O)O)C(C)C)C[C@@H]2c2cccc(F)c2)CC1` here?
A: Its Potency is “inactive”.

Q: For `Nc1cccc2c(=O)[nH][nH]c(=O)c12`, which Potency is on record?
A: Its Potency is 61.4 µM (active).

Q: With `N#CCCCC(C#N)CCC#N` (stereo not given) as the molecule, how does the Potency read?
A: The Potency was “inactive”.

Assay: qHTS assay to identify small molecule agonists of the estrogen related receptor signaling pathway with the pleiotropic PPARgamma coactivator (PGC) from Tox21 10K library (AID 1224842); also: nearly all actives have a fitted effect of over 15% in size
Details: PGC/ERR reporter cell line, luciferase ONE-Glo, 18 h; series mostly up to 92.4 µM
Method in brief: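 Luminescence from One-Glo (30 min, room temperature) measured after PGC/ERR cells had 18 h at 37 C with pinned compound (23 nL in DMSO). Cells had been seeded at 2,000 per well and pre-incubated 6 h.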

Q: With `CC(C)(Cc1c[nH]c2ccccc12)NCC(O)COc1ccccc1C#N` (stereo not given) as the molecule, how does the Potency read?
A: Its Potency is “inactive”.

Q: With `COC(=O)/C=C/C(C)=C\C=C\C(C)=C\C=C\C=C(C)\C=C\C=C(C)\C=C\C(=O)O` as the molecule, how does the Potency read?
A: The Potency was “inactive”.

Q: With `O=C(O)c1ccncc1` as the molecule, how does the Potency read?
A: The Potency was “inactive”.

Q: For `COC(=O)C(C)(C)C`, which Potency is on record?
A: The Potency was “inactive”.

Q: Which Potency does the source give for `NC(=O)c1ccccc1C(N)=O` here?
A: The Potency was “inactive”.

Q: With `O=c1[nH]nc(-c2ccc([N+](=O)[O-])o2)o1` as the molecule, how does the Potency read?
A: The Potency was “inactive”.

Q: Which Potency does the source give for `CC(C)CC(C)(C)C` here?
A: The Potency was “inactive”.

Q: With `CC(=O)Nc1ccccc1O` as the molecule, how does the Potency read?
A: Its Potency is “inactive”.

Q: For `Clc1cc(Cl)c2c(c1)N=C1CCCCCN1C2`, which Potency is on record?
A: Its Potency is “inactive”.

Q: Which activation does the source give for `CCCCCCCCCCCCCCCCCCCl` here?
A: The activation was 1.05% [at 8.39 µM].

Q: For `CCCN(C1CCN(C(=O)C2CCNCC2)CC1)[C@@H]1CCc2ccc(OC)cc2C1`, which Potency is on record?
A: The Potency was “inactive”.

Q: For `N#C[C@@H]1CC(F)(F)CN1C(=O)CNC1CC2CCC(C1)N2c1ncccn1` (stereo not given in full), which Potency is on record?
A: Its Potency is “inactive”.

Q: With `COc1ccc(/C(C)=C/C(=O)O)c(OC)c1` as the molecule, how does the Potency read?
A: The Potency was “inactive”.

Q: With `CCCCCCCCCCCCSC#N` as the molecule, how does the Potency read?
A: The Potency was “inactive”.

Q: Which Potency does the source give for `Cc1cc(SC2=C(O)C[C@@](CCc3ccc(N)cc3)(C(C)C)OC2=O)c(C(C)(C)C)cc1CO` here?
A: Its Potency is “inactive”.

Q: For `O=C(N[C@@H](Cc1ccccc1)[C@@H](O)C(=O)N1C[C@@H](O)[C@@H](O)C1)c1cc2cc(Cl)ccc2[nH]1`, which Potency is on record?
A: Its Potency is “inactive”.

Q: For `Sc1nc(S)nc(S)n1`, which Potency is on record?
A: The Potency was “inactive”.

Q: Which Potency does the source give for `O=Cc1ccc(Cl)c([N+](=O)[O-])c1` here?
A: The Potency was “inactive”.

Q: Which activation does the source give for `CC1=CC(=C(c2ccc(N)cc2)c2ccc(N)cc2)C=CC1=N` here?
A: The activation was -25.9% [at 8.39 µM].

Q: Which Potency does the source give for `CC(=O)Oc1cccc2c1C(=O)c1c(OC(C)=O)cc(C(=O)O)cc1C2=O` here?
A: Its Potency is “inactive”.

Q: With `CC(C)C/C=C(\C=O)c1ccccc1` as the molecule, how does the Potency read?
A: The Potency was “inactive”.

Q: With `COc1ccc(/C=C/c2cc(OC)cc(=O)o2)cc1` as the molecule, how does the Potency read?
A: Its Potency is 7.88 µM (active).

Q: With `Oc1ccc(CCNCCCCCCNCCc2ccccc2)cc1O` as the molecule, how does the Potency read?
A: The Potency was “inactive”.

Q: Which Potency does the source give for `CCn1nc(Cc2ccccc2)cc1C1CCN(C[C@H]2C[C@H](N(C)[C@@H](C(=O)O)C(C)C)C[C@@H]2c2cccc(F)c2)CC1` here?
A: The Potency was “inactive”.

Q: With `Nc1cccc2c(=O)[nH][nH]c(=O)c12` as the molecule, how does the Potency read?
A: Its Potency is “inactive”.

Q: Which Potency does the source give for `N#CCCCC(C#N)CCC#N` (stereo not given) here?
A: Its Potency is “inactive”.
